Experimental findings from PubChem BioAssay (EPA / NIEHS) are described below.

Test [1] can be described thus: APR_HepG2_CellCycleArrest_24hr: Apredica 24-hour HepG2 Assay for Cell Cycle Arrest (AID 2282905).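 Note: cell cycle arrest scored as ratio of 2N to 4N nuclear DNA content.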 To be noted: imaging, actives raise or lower the signal. An outline of the steps: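 Readout: Hoechst 33342 nuclear DNA content by high-content fluorescent imaging, six images/well, 20x. Human HepG2 liver cells, 24 hr compound exposure, 0.39–200 uM, final DMSO 0.5% v/v. Gain or loss fitted relative to DMSO baseline.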

Test [2] can be described thus: APR_HepG2_NuclearSize_24hr: Apredica 24-hour HepG2 Assay for Nuclear Size (AID 2282907). The following applies: high-content imaging, actives raise or lower the signal. An outline of the steps:
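Read-out: nuclear diameter from Hoechst 33342 (2 ug/mL) imaging of fixed HepG2 cells, 20x, six fields/well. Compounds ran at 0.39–200 uM for 24 hr, 0.5% DMSO final. Gain or loss was fitted bidirectionally relative to the DMSO baseline.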

A short description of test [3]: APR_HepG2_CellLoss_24hr: Apredica 24-hour HepG2 Assay for Cell Loss (AID 2282908).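 For AC50: fit in both directions so a hit may be cell loss or gain.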 To be noted: high-content imaging. An outline of the steps: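 Read-out: Hoechst 33342-stained nuclei counted by automated fluorescence imaging after formaldehyde fixation and Triton permeabilization. Ten concentrations, 0.39 to 200 uM, duplicate wells, 0.5% DMSO final. Gain or loss of signal fitted relative to DMSO baseline.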

A short description of test [4]: APR_HepG2_MicrotubuleCSK_24hr: Apredica 24-hour HepG2 Assay for Microtubule CSK Stabilty (AID 2282909). The following applies: HepG2 microtubule cytoskeleton imaging, actives raise or lower the signal. An outline of the steps:
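Read-out: alpha-tubulin immunofluorescence intensity by automated high-content imaging of fixed HepG2 cells after 24 h compound treatment. Ten concentrations, 0.39 to 200 uM, in duplicate; DMSO 0.5% v/v. Taxol positive control; DMSO-normalized bidirectional curve fitting.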

Test [5] in a line: APR_HepG2_MitoticArrest_24hr: Apredica 24-hour HepG2 Assay for Mitotic Arrest (AID 2282910). The following applies: high-content imaging, actives raise or lower the signal. An outline of the steps:
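HepG2, 24 hr dosing, 0.39–200 uM, 0.5% DMSO final. Formaldehyde-fixed, Triton-permeabilised, anti-phospho-histone H3 plus Hoechst. ArrayScan imaging at 20x; bidirectional fit vs DMSO baseline.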

Test [6] in a line: APR_HepG2_MitoMembPot_24hr: Apredica 24-hour HepG2 Assay for Mitochondrial Membrane Potential (AID 2282911). The following applies: imaging, actives raise or lower the signal. The gist of the method: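 Mitochondrial dye uptake (MitoTracker Red CMXRos, 250 nM, 30 min pre-fixation) in HepG2 after 24 hr compound exposure, 0.39–200 uM; ArrayScan images at 20x, activity fitted in both directions relative to DMSO.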

Test [7] can be described thus: APR_HepG2_MitoMass_24hr: Apredica 24-hour HepG2 Assay for Mitochondrial Mass (AID 2282912). The following applies: high-content imaging, actives raise or lower the signal. An outline of the steps: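 HepG2, 24 hr dosing, 10 concentrations 0.39–200 uM in duplicate, DMSO 0.5% final. MitoTracker Red CMXRos 250 nM, 30 min pre-fix; 3.7% formaldehyde fix. Imaging-based fluorescence intensity; gain/loss fit vs DMSO baseline.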

A short description of test [8]: APR_HepG2_p53Act_24hr: Apredica 24-hour HepG2 Assay for p53 Activation (AID 2282913).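 Note: p53 protein immunofluorescence averaged per cell in HepG2 with Hoechst nuclei.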 The following applies: high-content imaging, actives raise or lower the signal. An outline of the steps:
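Following 24 hr dosing of HepG2 at 0.39–200 uM, the cells undergo formaldehyde fixation, Triton permeabilization and multiplexed antibody labeling that includes p53 (Cy5). Signal from the imaging is referenced to DMSO solvent controls.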

The nature of test [9]: APR_HepG2_CellCycleArrest_72hr: Apredica 72-hour HepG2 Assay for Cell Cycle Arrest (AID 2282914). The following applies: high-content imaging, actives raise or lower the signal. The gist of the method:
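Using multiplexed high-content imaging, HepG2 nuclei stained with Hoechst 33342 (2 ug/mL) were analysed for DNA content after fixation and permeabilization. Treatment lasted 72 hr across 0.39–200 uM in duplicate with final DMSO 0.5% v/v; DMSO served as negative control.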

Test [10] can be described thus: APR_HepG2_P-H2AX_72hr: Apredica 72-hour HepG2 Assay for H2AX Phosphorylation (AID 2282916).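 Note: phospho-histone H2A.x immunostain intensity per cell marking DNA damage.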 The following applies: imaging, actives raise or lower the signal. The gist of the method: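 Readout: phospho-H2A.x immunofluorescence (FITC secondary) plus Hoechst nuclear stain, high-content imaging at 20x, six fields/well. HepG2, 72 hr compound exposure, 0.39–200 uM, final DMSO 0.5% v/v. Gain or loss fitted relative to DMSO baseline.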

Test [11] is described as follows: APR_HepG2_MitoMembPot_72hr: Apredica 72-hour HepG2 Assay for Mitochondrial Membrane Potential (AID 2282917). To be noted: imaging, actives raise or lower the signal. The gist of the method:
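HepG2 cells dosed 72 hr with compound at 0.39–200 uM in duplicate, 0.5% v/v DMSO final. Mitochondria stained with 250 nM MitoTracker Red CMXRos for 30 min before formaldehyde fixation, imaged by high-content fluorescence; bidirectional fit versus DMSO.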

The nature of test [12]: APR_HepG2_MitoticArrest_72hr: Apredica 72-hour HepG2 Assay for Mitotic Arrest (AID 2282918). To be noted: high-content imaging, actives raise or lower the signal. An outline of the steps: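 Using high-content imaging of fixed HepG2 cells, phospho-histone H3 signal was measured following a 72 hr incubation with ten-point compound dilutions up to 200 uM. DMSO served as the negative control and baseline for bidirectional curve fitting.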

The nature of test [13]: APR_HepG2_MicrotubuleCSK_72hr: Apredica 72-hour HepG2 Assay for Microtubule CSK Stabilty (AID 2282919). The following applies: HepG2 microtubule cytoskeleton, high-content imaging, actives raise or lower the signal. The gist of the method:
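HepG2, 72 hr cmpd exposure, 0.39–200 uM (10 pts, duplicate), 0.5% DMSO. 3.7% formaldehyde fix, 0.5% Triton perm, anti-alpha-tubulin/Cy5 plus Hoechst. HCS fluorescence intensity; bidirectional fit vs DMSO baseline; taxol as positive control.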

Test [14] is described as follows: APR_HepG2_P-H2AX_24hr: Apredica 24-hour HepG2 Assay for H2AX Phosphorylation (AID 2282920). The following applies: high-content imaging, actives raise or lower the signal. An outline of the steps: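 Human HepG2 liver cells, treated 24 hr with test chemicals (0.39–200 uM, final DMSO 0.5% v/v), are fixed and co-stained for phospho-H2A.x and c-Jun with Hoechst. Imaged intensity is fitted in both directions against DMSO controls.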

Test [15] is described as follows: APR_HepG2_StressKinase_72hr: Apredica 72-hour HepG2 Assay for Stress Kinase (AID 2282921). To be noted: HepG2 stress kinase (phospho-c-Jun) imaging, actives raise or lower the signal. An outline of the steps: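 Phospho-c-Jun immunofluorescence measured by high-content imaging at 20x, six fields per well; bidirectional curve fitting against DMSO as baseline. Dosing: 0.39–200 uM, 72 h, 0.5% DMSO final.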

Test [16] in a line: APR_HepG2_StressKinase_24hr: Apredica 24-hour HepG2 Assay for Stress Kinase (AID 2282922). To be noted: HepG2 stress kinase (phospho-c-Jun) imaging, actives raise or lower the signal. The gist of the method: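 Read-out: phospho-c-Jun immunofluorescence (Cy3 secondary) quantified by high-content imaging at 20x, nuclei defined by Hoechst 33342. Human HepG2 liver cells dosed 24 hr, 0.39–200 uM, DMSO 0.5% v/v; gain or loss of signal fitted relative to DMSO.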

Test [17] is described as follows: APR_HepG2_p53Act_72hr: Apredica 72-hour HepG2 Assay for p53 Activation (AID 2282923).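 Note: average cellular p53 protein immunofluorescence intensity in HepG2 cells.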 The following applies: high-content imaging, actives raise or lower the signal. The gist of the method:
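Readout: p53 immunofluorescence quantified by automated high-content imaging at 20x, six fields per well, nuclei located via Hoechst. Dosing ran 72 hr over ten concentrations from 0.39 to 200 uM; bidirectional curve fitting against DMSO baseline.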

Test [18] in a line: APR_HepG2_MitoMass_72hr: Apredica 72-hour HepG2 Assay for Mitochondrial Mass (AID 2282924).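 Note: MitoTracker Red CMXRos stain intensity per cell imaged as mitochondrial mass.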 The following applies: high-content imaging, actives raise or lower the signal. An outline of the steps:
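Read-out: MitoTracker Red fluorescence intensity from automated imaging (20x, six fields per well) in human HepG2 liver cells. Dosing ran 72 hr, 0.39–200 uM, 0.5% DMSO; bidirectional curve fitting versus DMSO baseline.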

Test [19] in a line: APR_HepG2_NuclearSize_72hr: Apredica 72-hour HepG2 Assay for Nuclear Size (AID 2282925). To be noted: high-content imaging, actives raise or lower the signal. An outline of the steps:
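Read-out: nuclear diameter from Hoechst 33342 images (ArrayScan, 20x, six fields/well), via cell-cycle image analysis. HepG2 were dosed 0.39–200 uM for 72 hr in 0.5% DMSO. Bidirectional fit relative to DMSO.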

Test [20] in a line: APR_HepG2_CellLoss_72hr: Apredica 72-hour HepG2 Assay for Cell Loss (AID 2282915). To be noted: high-content imaging. The gist of the method: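 HepG2 cells exposed 72 h to compound at 0.39–200 uM (10 concentrations, duplicate) in 0.5% DMSO. Fixed with 3.7% formaldehyde and Hoechst 33342-stained. Imaged at 20x; nuclear count gives cell number, fitted bidirectionally versus DMSO.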

Calls of active or inactive are those of the source. Rule for the calls: active = hit-call score of the fitted dose curve at least 0.9, where 1 is the maximum; inactive = score below 0.9.

As for `CCCOC(=O)c1cc(O)c(O)c(O)c1`, the call in [1], in test [2], in test [3], in [4], in test [5] and in test [6] was inactive. Besides, the compound was called inactive in test [7], in test [10], in test [11], in [12], in test [13] and in test [14]. Moreover, the outcome in test [15], in test [16], in test [18] and in test [19] was inactive. Moreover, the AC50 – broadly, the concentration giving half of the maximal activity seen – is 38.1 µM (active) in test [8], 46.2 µM (active) in [9] and 38.8 µM (active) in [17].

Regarding `CO[C@H]1/C=C/O[C@@]2(C)Oc3c(C)c(O)c4c(O)c(c(/C=N/N5CCN(C)CC5)c(O)c4c3C2=O)NC(=O)/C(C)=C\C=C\[C@H](C)[C@H](O)[C@@H](C)[C@@H](O)[C@@H](C)[C@H](OC(C)=O)[C@@H]1C`, the outcome in test [1], in test [2], in test [3], in test [4], in [5] and in [6] was inactive. Also, the outcome in test [7], in test [8], in test [9], in test [10], in test [13] and in test [14] was inactive. The outcome in test [15], in test [16], in test [17], in test [18] and in test [19] was inactive. Besides, the AC50 in test [20] is 45.2 µM (active); in test [12], 46.2 µM (active).

For `CC(O)CC(C)(C)O` (stereo not drawn), the outcome in test [1], in test [2], in [3], in test [4], in test [5] and in [6] was inactive. The compound was called inactive in test [7], in [8], in [9], in test [10], in [12] and in test [13]. The compound was classed as inactive in test [14], in test [15], in test [16], in [17], in [18] and in test [19]. The AC50 was 70.6 µM (active) in test [20] and 1.62 µM (active) in test [11].

Consider `CC(C)(c1cc(Br)c(O)c(Br)c1)c1cc(Br)c(O)c(Br)c1`, for which the AC50 is 77 µM (active) in test [1]; 92.1 µM (active) in [3]; 96.3 µM (active) in test [5]; 66.1 µM (active) in test [6]; 82.9 µM (active) in test [9]; 56.7 µM (active) in [20]. For the same compound, the AC50 in [10] is 63.3 µM (active); in test [12], 69 µM (active); in test [14] it was 70.7 µM (active); in test [17] it was 47.8 µM (active); in test [18] it was 51.4 µM (active); in test [19], 77.7 µM (active). The result in test [2], in [4], in [7], in test [8], in test [11] and in [13] was inactive. Further, the outcome in [15] and in test [16] was inactive.

Take `CC[C@@H]1C[C@H](N(Cc2cc(C(F)(F)F)cc(C(F)(F)F)c2)C(C)=O)c2cc(C(F)(F)F)ccc2N1C(=O)OC(C)C`: the result in [1], in test [2], in [3], in test [4], in test [5] and in test [7] was inactive. Further, the compound was called inactive in test [8], in test [9], in [20], in [10], in test [11] and in test [12]. Besides, the result in [13], in test [14], in test [15], in test [16], in test [17] and in test [18] was inactive. In test [19], the compound was called inactive. The AC50 in test [6] is 0.0358 µM (active).

With `Cc1cn([C@H]2C[C@H](N=[N+]=[N-])[C@@H](CO)O2)c(=O)[nH]c1=O`, the result in test [1], in test [2], in test [3], in [4], in test [5] and in [6] was inactive. Further, the compound was classed as inactive in test [7], in test [8], in [20], in [10], in test [11] and in [12]. Also, the compound was called inactive in test [13], in test [14], in test [15], in test [16], in test [17] and in test [18]. Moreover, the compound was classed as inactive in test [19]. Moreover, the AC50 in test [9] was 46.3 µM (active).
